Assay results as given in PubChem BioAssay (Tox21).
Activity calls are given as the source filed them. The call rests on the fitted dose curve; in most records, active means well fitted curve in the direction sought with a large enough effect in the repeat runs; inconclusive means weak or mixed curves; inactive means flat fitted curve, though single readings scatter.

assay: qHTS assay to test for compound auto fluorescence at 590 nm (red) in HEK293 cell free culture (AID 720683); conditions: cell-free medium autofluorescence, Ex540/Em590 red; series mostly up to 91.3 µM; fluorescence, % of fluorescent control: at the top concentration
Procedure, shortened: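 Red-channel autofluorescence of compounds in culture medium (DMEM, 10% FBS), no cells, measured at 540/590 nm. Rose Bengal sodium is the reference fluorophore for equivalence.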
On the % scale 0 is the no-effect control and ±100 the full control effect.

Row | Structure (SMILES) | fluorescence, % of fluorescent control | outcome
1 | C=C(C)C(=O)OCCC(F)(F)C(F)(F)C(F)(F)C(F)(F)C(F)(F)C(F)(F)F | -0.0477% (inactive) | –
2 | COC1CCC=CO1 (centres undefined) | 0.0089% (inactive) | –
3 | CNCc1ccc(NC(=O)c2c[nH]c3c2C(=O)CCC3)cc1 | 0.174% (inactive) | –
4 | Cc1ccc(NC(=O)N(C)C)cc1NC(=O)N(C)C | 0.269% (inactive) | –
5 | N[C@@H](Cc1cc(I)c(O)c(I)c1)C(=O)O | -0.233% [at 46 µM] (inactive) | –
6 | CCC(C)(C)C(=O)O | -0.0034% (inactive) | –
7 | O=[N+]([O-])c1ccc2ncccc2c1 | 0.0822% (inactive) | –
8 | C[C@@H]1[C@H](O)[C@@H](C)/C=C/C=C\C=C\C=C\C=C\C=C\C=C\[C@H](O[C@@H]2O[C@H](C)[C@@H](O)[C@H](N)[C@@H]2O)C[C@@H]2O[C@](O)(C[C@@H](O)C[C@@H](O)[C@H](O)CC[C@@H](O)C[C@@H](O)CC(=O)O[C@H]1C)C[C@H](O)[C@H]2C(=O)O (stereo in doubt) | – | inactive
9 | COc1cc(C(C)=O)ccc1OCCCN1CCC(c2noc3cc(F)ccc23)CC1 | 0.302% [at 46 µM] (inactive) | –
10 | Cc1cc([N+](=O)[O-])ccc1N | -0.336% (inactive) | –
11 | O=C1OC(=O)c2c(Br)c(Br)c(Br)c(Br)c21 | -0.22% (inactive) | –
12 | Oc1ccc2c(c1)Cc1ccccc1-2 | 0.0124% (inactive) | –
13 | CC(C)COC(=O)c1ccc(O)cc1 | -0.0866% (inactive) | –
14 | CN1CCCN(C(c2ccccc2)c2ccc(Cl)cc2)CC1 (centres undefined) | 0.0778% [at 46 µM] (inactive) | –
15 | CC[C@H]1OC(=O)[C@H](C)[C@@H](O[C@H]2C[C@@](C)(OC)[C@@H](O)[C@H](C)O2)[C@H](C)[C@@H](O[C@@H]2O[C@H](C)C[C@H](N(C)C)[C@H]2O)[C@](C)(O)C[C@@H](C)CN(C)[C@H](C)[C@@H](O)[C@]1(C)O | – | inactive
16 | O=C(O)c1ccc(O)cc1O | 0.0223% (inactive) | –
17 | Nc1cccc2c(N)cccc12 | 0.394% (inactive) | –
18 | C=CCOC(=O)COCCC(C)C | -0.0631% (inactive) | –
19 | CC(C(=O)O)c1ccc(C(=O)c2cccs2)cc1 (centres undefined) | -0.0893% [at 18.6 µM] (inactive) | –
20 | COc1cc(OC)c2ccc(=O)oc2c1 | -0.503% (inactive) | –
21 | CC(=O)N[C@@H](Cc1ccc(O)cc1)C(=O)O | 0.341% [at 46 µM] (inactive) | –
22 | CCC(Cl)CC(Cl)C(Cl)C(Cl)C(Cl)C(C)Cl (centres undefined) | -0.0269% [at 13.4 µM] (inactive) | –
23 | CCSC(=O)N(CC)CC | 0.105% (inactive) | –
24 | COc1ccc(C2C(=O)c3ccccc3C2=O)cc1 | -0.02% [at 46 µM] (inactive) | –
25 | CCCCCc1ccco1 | 0.123% (inactive) | –
26 | CC(C)(C)S | 0.162% [at 95.7 µM] (inactive) | –
27 | O=C(Oc1ccccc1)c1ccc2ccccc2c1O | -0.0488% (inactive) | –
28 | CC(C)(O)CCc1ccccc1 | -0.0408% (inactive) | –
29 | CC(=O)OCC(C)C | -0.393% (inactive) | –
